{
  "source": "the supplement of paper PMC7724964",
  "note": "± gives the standard deviation of the averaged measurements.",
  "data": [
    {"molecular_target": "T1, BTN1A1 285-479 SPRY (domain begin residue: 285, domain end residue: 479), Q13410", "T1 chain": "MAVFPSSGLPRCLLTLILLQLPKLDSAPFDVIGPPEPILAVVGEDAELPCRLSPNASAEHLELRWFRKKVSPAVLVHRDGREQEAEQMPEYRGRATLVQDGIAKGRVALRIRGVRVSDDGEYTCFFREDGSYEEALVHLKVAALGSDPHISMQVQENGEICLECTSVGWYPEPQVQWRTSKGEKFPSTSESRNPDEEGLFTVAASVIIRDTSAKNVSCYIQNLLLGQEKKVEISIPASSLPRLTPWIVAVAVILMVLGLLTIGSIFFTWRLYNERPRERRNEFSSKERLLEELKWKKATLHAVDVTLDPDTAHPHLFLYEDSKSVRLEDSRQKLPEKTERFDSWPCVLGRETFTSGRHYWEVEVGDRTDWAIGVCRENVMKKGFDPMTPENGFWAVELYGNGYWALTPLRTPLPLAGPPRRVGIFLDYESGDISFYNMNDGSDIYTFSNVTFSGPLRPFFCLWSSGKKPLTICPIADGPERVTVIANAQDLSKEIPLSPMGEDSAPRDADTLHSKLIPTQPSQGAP", "experiment": "phage ELISA signal ratio (GST-PRM binding over GST background); higher = stronger binding of peptide-phage to the PRM", "experimental": "(§1)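 Phage-displayed random hexadecapeptides (Cys-free, flanked by invariant Gly linkers, fused to the M13 P8 major coat protein) were selected over 5 rounds against GST-fused human PRM domains. Individual clones from rounds 4-5 were tested by phage ELISA, and positive clones binding the target but not GST were sequenced. Values are the ELISA signal ratio of target over background (GST); the background signal is given separately.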", "values": [
      {"binder": "FEQHWMQKQMAVRQIV", "phage ELISA signal ratio": 13.6},
      {"binder": "RDPHWQHKQQMQIVLM", "phage ELISA signal ratio": 11.1}
    ]},
    {"molecular_target": "T2, ALDOA 1-364 Glycolytic (domain begin residue: 1, domain end residue: 364), P04075", "T2 chain": "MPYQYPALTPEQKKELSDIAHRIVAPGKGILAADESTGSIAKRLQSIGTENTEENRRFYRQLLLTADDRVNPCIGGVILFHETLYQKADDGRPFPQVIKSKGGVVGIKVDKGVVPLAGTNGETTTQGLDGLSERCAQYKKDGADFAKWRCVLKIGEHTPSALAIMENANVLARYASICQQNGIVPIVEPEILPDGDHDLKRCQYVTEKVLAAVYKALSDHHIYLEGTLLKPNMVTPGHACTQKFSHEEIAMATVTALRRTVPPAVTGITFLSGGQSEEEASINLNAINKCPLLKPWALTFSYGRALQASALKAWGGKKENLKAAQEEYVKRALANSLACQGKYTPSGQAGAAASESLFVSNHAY", "experiment": "phage ELISA signal ratio (GST-PRM binding over GST background); higher = stronger binding of peptide-phage to the PRM", "experimental": "as §1", "values": [
      {"binder": "WHVWDPVMEVFDWPEM", "phage ELISA signal ratio": 18.1}
    ]},
    {"molecular_target": "ARF3 1-181 Arf (domain begin residue: 1, domain end residue: 181), P61204", "sequence (P61204 whole entry)": "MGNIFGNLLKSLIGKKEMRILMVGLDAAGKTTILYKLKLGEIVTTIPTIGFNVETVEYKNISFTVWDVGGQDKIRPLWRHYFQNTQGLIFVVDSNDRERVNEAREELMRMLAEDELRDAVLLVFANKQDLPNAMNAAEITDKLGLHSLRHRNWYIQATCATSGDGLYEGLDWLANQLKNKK", "experiment": "phage ELISA signal ratio (GST-PRM binding over GST background); higher = stronger binding of peptide-phage to the PRM", "experimental": "as §1", "values": [
      {"binder": "DIYWGYHMTDFISQET", "phage ELISA signal ratio": 15.3}
    ]},
    {"molecular_target": "T3, CAPNS1 1-268 EF-hand_8+EF-hand_5 (domain begin residue: 1, domain end residue: 268), P04632", "T3 chain": "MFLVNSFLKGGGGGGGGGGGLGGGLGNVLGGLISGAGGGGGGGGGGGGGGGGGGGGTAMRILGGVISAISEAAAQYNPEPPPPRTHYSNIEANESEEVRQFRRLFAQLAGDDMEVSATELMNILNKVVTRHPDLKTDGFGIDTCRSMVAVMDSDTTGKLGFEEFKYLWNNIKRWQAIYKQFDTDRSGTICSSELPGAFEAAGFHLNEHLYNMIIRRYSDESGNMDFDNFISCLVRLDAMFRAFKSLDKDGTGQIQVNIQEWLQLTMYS", "experiment": "phage ELISA signal ratio (GST-PRM binding over GST background); higher = stronger binding of peptide-phage to the PRM", "experimental": "as §1", "values": [
      {"binder": "YQQDLVDFLWNDLYAF", "phage ELISA signal ratio": 22.7}
    ]},
    {"molecular_target": "T4, ARID4A 568-634 Tudor-knot (domain begin residue: 568, domain end residue: 634), P29374", "T4 chain": "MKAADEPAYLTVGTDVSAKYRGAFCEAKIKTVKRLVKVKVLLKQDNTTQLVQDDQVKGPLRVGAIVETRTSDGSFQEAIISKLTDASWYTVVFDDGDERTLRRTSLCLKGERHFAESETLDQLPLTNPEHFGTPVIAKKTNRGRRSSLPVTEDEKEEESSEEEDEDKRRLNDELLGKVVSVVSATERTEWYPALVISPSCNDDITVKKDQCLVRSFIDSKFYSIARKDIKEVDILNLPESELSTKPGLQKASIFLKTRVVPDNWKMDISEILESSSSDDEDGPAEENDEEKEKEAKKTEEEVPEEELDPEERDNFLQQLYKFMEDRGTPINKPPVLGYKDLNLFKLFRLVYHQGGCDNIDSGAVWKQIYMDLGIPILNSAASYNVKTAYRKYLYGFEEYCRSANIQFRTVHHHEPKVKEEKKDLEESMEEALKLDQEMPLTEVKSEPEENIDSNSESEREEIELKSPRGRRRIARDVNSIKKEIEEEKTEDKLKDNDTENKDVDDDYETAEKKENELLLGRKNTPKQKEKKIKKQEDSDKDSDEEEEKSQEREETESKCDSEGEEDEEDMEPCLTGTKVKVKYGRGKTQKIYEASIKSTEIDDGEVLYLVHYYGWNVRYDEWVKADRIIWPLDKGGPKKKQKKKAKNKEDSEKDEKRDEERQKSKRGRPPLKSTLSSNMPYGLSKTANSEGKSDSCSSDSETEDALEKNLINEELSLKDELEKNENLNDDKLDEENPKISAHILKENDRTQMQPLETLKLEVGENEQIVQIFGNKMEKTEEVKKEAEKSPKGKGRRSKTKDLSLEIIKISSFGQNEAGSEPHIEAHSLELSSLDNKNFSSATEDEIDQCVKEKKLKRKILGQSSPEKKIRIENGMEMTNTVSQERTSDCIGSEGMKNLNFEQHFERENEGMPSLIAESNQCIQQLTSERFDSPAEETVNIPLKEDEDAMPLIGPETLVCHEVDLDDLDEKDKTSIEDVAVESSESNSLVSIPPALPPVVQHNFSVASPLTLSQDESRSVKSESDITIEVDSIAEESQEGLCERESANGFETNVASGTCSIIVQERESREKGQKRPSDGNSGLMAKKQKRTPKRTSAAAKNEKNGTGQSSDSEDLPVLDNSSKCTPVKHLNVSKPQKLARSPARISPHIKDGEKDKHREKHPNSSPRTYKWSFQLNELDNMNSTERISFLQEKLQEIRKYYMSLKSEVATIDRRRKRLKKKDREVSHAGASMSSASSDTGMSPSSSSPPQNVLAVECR", "experiment": "phage ELISA signal ratio (GST-PRM binding over GST background); higher = stronger binding of peptide-phage to the PRM", "experimental": "as §1", "values": [
      {"binder": "HFIELMYDAPEMHMPW", "phage ELISA signal ratio": "5.33 ± 1.7"}
    ]},
    {"molecular_target": "KMT2C 1055-1137 PHD (domain begin residue: 1055, domain end residue: 1137)", "experiment": "phage ELISA signal ratio (GST-PRM binding over GST background); higher = stronger binding of peptide-phage to the PRM", "experimental": "as §1", "values": [
      {"binder": "HFIELMYDAPEMHMPW", "phage ELISA signal ratio": 6.76}
    ]},
    {"molecular_target": "T5, ARFGEF2 639-829 Sec7 (domain begin residue: 639, domain end residue: 829), Q9Y6D5", "T5 chain": "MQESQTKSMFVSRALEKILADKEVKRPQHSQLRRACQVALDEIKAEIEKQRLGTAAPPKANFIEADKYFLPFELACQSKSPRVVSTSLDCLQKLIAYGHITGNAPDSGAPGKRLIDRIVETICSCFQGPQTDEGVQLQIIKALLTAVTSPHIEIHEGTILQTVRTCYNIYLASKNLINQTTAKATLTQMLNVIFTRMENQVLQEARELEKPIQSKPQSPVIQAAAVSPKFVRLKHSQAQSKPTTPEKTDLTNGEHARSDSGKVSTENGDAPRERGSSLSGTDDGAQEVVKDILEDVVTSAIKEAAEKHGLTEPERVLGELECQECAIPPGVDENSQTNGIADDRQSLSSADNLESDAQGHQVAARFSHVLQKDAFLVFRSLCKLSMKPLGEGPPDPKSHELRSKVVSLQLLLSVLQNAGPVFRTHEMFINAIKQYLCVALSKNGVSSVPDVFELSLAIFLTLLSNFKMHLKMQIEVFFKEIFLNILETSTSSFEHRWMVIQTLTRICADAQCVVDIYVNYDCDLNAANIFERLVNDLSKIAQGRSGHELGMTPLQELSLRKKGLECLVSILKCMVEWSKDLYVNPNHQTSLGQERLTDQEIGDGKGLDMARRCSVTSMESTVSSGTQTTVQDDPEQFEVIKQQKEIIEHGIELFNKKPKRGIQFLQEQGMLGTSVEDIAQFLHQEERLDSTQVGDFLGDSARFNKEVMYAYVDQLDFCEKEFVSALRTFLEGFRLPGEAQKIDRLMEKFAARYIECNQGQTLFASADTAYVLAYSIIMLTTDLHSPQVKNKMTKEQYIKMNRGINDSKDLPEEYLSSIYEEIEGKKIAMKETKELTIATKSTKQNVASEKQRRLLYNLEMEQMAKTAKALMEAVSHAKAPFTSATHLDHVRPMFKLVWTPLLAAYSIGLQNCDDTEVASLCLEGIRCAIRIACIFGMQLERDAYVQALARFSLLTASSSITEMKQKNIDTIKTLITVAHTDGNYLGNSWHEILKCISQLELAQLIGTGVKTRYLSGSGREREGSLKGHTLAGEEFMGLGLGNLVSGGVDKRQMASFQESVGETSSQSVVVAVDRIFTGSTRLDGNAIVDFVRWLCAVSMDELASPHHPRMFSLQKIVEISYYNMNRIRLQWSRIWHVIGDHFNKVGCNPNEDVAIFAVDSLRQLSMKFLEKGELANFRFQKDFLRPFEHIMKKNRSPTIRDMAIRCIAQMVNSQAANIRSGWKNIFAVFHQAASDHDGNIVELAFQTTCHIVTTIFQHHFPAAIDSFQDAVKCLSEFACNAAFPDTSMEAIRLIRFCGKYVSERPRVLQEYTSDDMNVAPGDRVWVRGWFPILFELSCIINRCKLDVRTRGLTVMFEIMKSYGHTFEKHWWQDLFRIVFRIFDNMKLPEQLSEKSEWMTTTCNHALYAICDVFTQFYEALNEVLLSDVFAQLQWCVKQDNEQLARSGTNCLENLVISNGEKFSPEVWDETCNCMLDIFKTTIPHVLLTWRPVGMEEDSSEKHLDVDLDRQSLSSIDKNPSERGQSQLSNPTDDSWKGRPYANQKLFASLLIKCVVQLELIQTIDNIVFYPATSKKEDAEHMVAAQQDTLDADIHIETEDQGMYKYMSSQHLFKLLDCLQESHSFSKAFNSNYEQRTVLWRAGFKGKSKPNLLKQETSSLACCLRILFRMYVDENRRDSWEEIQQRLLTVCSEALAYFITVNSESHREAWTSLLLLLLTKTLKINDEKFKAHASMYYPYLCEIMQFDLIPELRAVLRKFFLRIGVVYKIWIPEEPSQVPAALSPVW", "experiment": "phage ELISA signal ratio (GST-PRM binding over GST background); higher = stronger binding of peptide-phage to the PRM", "experimental": "as §1", "values": [
      {"binder": "MPDGLPEWWQGRHDWW", "phage ELISA signal ratio": 18.2}
    ]},
    {"molecular_target": "CBX3 109-173 Chromo_shadow (domain begin residue: 109, domain end residue: 173), Q13185", "sequence (Q13185 whole entry)": "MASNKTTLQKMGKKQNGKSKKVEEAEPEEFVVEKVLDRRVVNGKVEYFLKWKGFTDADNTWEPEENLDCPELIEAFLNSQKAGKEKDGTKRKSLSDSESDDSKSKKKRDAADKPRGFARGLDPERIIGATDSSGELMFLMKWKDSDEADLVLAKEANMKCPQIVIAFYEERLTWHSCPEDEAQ", "experiment": "phage ELISA signal ratio (GST-PRM binding over GST background); higher = stronger binding of peptide-phage to the PRM", "experimental": "as §1", "values": [
      {"binder": "IQKWMNFDDFATAVFH", "phage ELISA signal ratio": 11.5}
    ]}
  ]
}
